Data published in PubChem BioAssay (NCATS).
Records with an inconclusive call do not appear. Activity calls are given as the source filed them. Calls follow the shape of the full dose curve.

Experiment: A High-Content qHTS Against Drug Library for the Identification of Small Molecules that Inhibit DYT1 Early Onset Primary Dystonia-Associated Cell Pathology (AID 1645839)
Settings: HEK293 Flp-In EGFP-delE TorsinA, punctate imaging, 48 h; series mostly up to 46.1 µM
Description: Nicole Calakos M.D., Ph.D.
Duke University School of Medicine, Durham, NC
In DYT1 dystonia due to delGAG in the TOR1A gene, there is a robust and widely replicated finding of TorsinA protein mislocalization caused when the mutant protein is in excess of the wildtype protein (1-7). Stable HEK293 cell lines were created that replicate this phenomenon. Inducible expression of an EGFP-hu delE TorsinA encoding cDNA causes pronounced punctate cellular distribution. […] This phenotypic difference in EGFP-huTorsinA fusion protein distribution serves as an indicator of cell pathology. […] RNAi screen results with the assay were validated in DYT1 patient cell phenotypes, intersected with a known dystonia gene, and led to discovery of new human genetic dystonia associations.
The bioassay described herein is a high-content image screen with two readouts. The "%pathology" readout is the primary qHTS data channel, while the "cellcount" is the counterscreen qHTS channel. Desired active compounds are those that show inhibition in %pathology channel but no activity or minimal toxicity in cellcount readout.
1. Kustedjo, K., Bracey, M.H., and Cravatt, B.F. (2000). […] J. Biol. Chem. 275, 27933 - 27939.
2. Bragg, D.C., Kaufman, C.A., Kock, N., and Breakefield, X.O. (2004). Inhibition of N-linked glycosylation prevents inclusion formation by the dystonia-related mutant form of torsinA. Mol. Cell. Neurosci. 27, 417 - 426.
3. Gonzalez-Alegre, P., and Paulson, H.L. (2004). Aberrant Cellular Behavior of Mutant TorsinA Implicates Nuclear Envelope Dysfunction in DYT1 Dystonia. J. Neurosci. 24, 2593 - 2601.
4. Goodchild, R.E., and Dauer, W.T. (2004). Mislocalization to the nuclear envelope: an effect of the dystonia-causing torsinA mutation. Proc. Natl. Acad. Sci. U. S. A. 101, 847 - 852.
5. Kock, N., Allchorne, A.J., Sena-Esteves, M., Woolf, C.J., and Breakefield, X.O. (2006). RNAi blocks DYT1 mutant torsinA inclusions in neurons. Neurosci. Lett. 395, 201 - 205.
6. Hewett, J.W., Nery, F.C., Niland, B., Ge, P., Tan, P., Hadwiger, P., Tannous, B.A., Sah, D.W.Y., and Breakefield, X.O. (2008). siRNA knock-down of mutant torsinA restores processing through secretory pathway in DYT1 dystonia cells. Hum. Mol. Genet. 17, 1436 - 1445.
7. Calakos, N., Patel, V.D., Gottron, M., Wang, G., Tran-Viet, K.N., Brewington, D., Beyer, J.L., Steffens, D.C., Krishnan, R.R., and Zuchner, S. (2010). Functional evidence implicating a novel TOR1A mutation in idiopathic, late-onset focal dystonia. J. Med. Genet. 47, 646 - 650.
8. Rittiner* JE, Caffall* ZF, Hernandez-Martinez R, Sanderson SM, Pearson JL, Tsukayama KK, Liu AY, Xiao C, Tracy S, Shipman MK, Hickey P, Johnson J, Scott B, Stacy M, Saunders-Pullman R, Bressman S, Simonyan K, Sharma N, Ozelius LJ, Cirulli ET, Calakos N. Functional Genomic Analyses of Mendelian and Sporadic Disease Identify Impaired eIF2alpha Signaling as a Generalizable Mechanism for Dystonia. Neuron. 2016 Dec 21;92(6):1238-1251. doi: 10.1016/j.neuron.2016.11.012. Epub 2016 Dec 8. PMID: 27939583; PMCID: PMC5320521.
High-content, High-throughput Drug Screening Assay
The TorsinA mislocalization assay was modified from the previously published assay to accommodate compound testing in 1536 well format.1 Briefly, Flp-In T-REx 293 cells from Invitrogen in which a single copy of a cDNA is recombined into a specific genomic locus was used to create tetracycline-inducible expression of cDNA encoding either EGFP-hTOR1A (WT) or EGFP-delE hTOR1A (DYT1). WT and DYT1 cells were diluted to a concentration of 2 x 10^5 cells/mL in reduced serum media (DMEM High Glucose containing 1% tetracycline-tested FBS, 2 mM L-Glutamine, and 1% Penicillin/Streptomycin). 4 µl of WT cells and 4 µl of DTY1 cells were added to column 1 and columns 2-48, respectively, of a poly-D-lysine-coated, low base, black, clear bottom 1536 well plate (Corning, Corning, NY) using the BioRAPTR FRD Microfluidic Workstation (Beckman Coulter, Indianapolis, IN). The final cell number was 800 cells/well. […]

| Structure (SMILES) | outcome |
| --- | --- |
| CC1N=C(N)OC1c1ccccc1 (stereo not given) | inactive |
| CCOC(=O)c1ncn2c1CN(C)C(=O)c1c(I)cccc1-2 | inactive |
| NC(=O)OCCCc1ccccc1 | inactive |
| O=C(O)c1nn(Cc2ccc(Cl)cc2Cl)c2ccccc12 | inactive |
| O=c1n(Cl)c(=O)n(Cl)c(=O)n1Cl | inactive |
| COc1cc(C[C@@H](C)N)c(OC)cc1Br | inactive |
| CC(Cc1ccc2c(c1)OCO2)NO (stereo not given) | inactive |
| C[C@H](CN1CCOCC1)C(C(=O)N1CCCC1)(c1ccccc1)c1ccccc1 | inactive |
| CC(CC(C(N)=O)(c1ccccc1)c1ccccc1)N(C)C (stereo not given) | inactive |
| CCCCCCCCC(=O)NCc1ccc(O)c(OC)c1 | inactive |
| COc1cc(N)c(Cl)cc1C(=O)NC1CN2CCC1CC2 (stereo not given) | inactive |
| CCC(=O)OC1(c2ccccc2)CCN(C)CC1 | inactive |
| CC(C)=C[C@@H]1[C@@H](C(=O)OCc2coc(Cc3ccccc3)c2)C1(C)C | inactive |
| OC(O)C(Cl)(Cl)Cl | inactive |
| O=C(O)CCCCCCNC1c2ccccc2CCc2ccccc21 | inactive |
| Cc1nc2ccccc2c(=O)n1-c1ccccc1Cl | inactive |
| Cc1ncc2n1-c1ccc(Cl)cc1C(c1ccccc1F)=NC2 | inactive |
| CCCC[N+]1(C)[C@@H]2CC(OC(=O)[C@H](CO)c3ccccc3)C[C@H]1[C@@H]1O[C@@H]12 (stereo not given in full) | inactive |
| CCOC(=O)C(c1c(O)c2ccccc2oc1=O)c1c(O)c2ccccc2oc1=O | inactive |
| CN1C(=O)CN=C(c2ccccc2)c2cc([N+](=O)[O-])ccc21 | inactive |

| Structure (SMILES) | outcome |
| --- | --- |
| CCc1ccc(C2CCNCC2)cc1 | inactive |
| C[C@]12Cc3nonc3C[C@@H]1CC[C@@H]1[C@@H]2CC[C@@]2(C)[C@H]1CC[C@]2(C)O | inactive |
| CCC1(CC)C(=O)NC(=O)NC1=O | inactive |
| CC(C)NCC(O)c1ccc(N)c(C#N)c1 (stereo not given) | inactive |
| c1ccc2nc(N3CCNCC3)ccc2c1 | inactive |
| O=C(NC(=O)c1c(F)cccc1F)Nc1cc(Cl)c(OC(F)(F)C(F)C(F)(F)F)cc1Cl (stereo not given) | inactive |
| C[C@]12CC[C@H](O)CC1=CC[C@@H]1[C@@H]2CC[C@]2(C)C(=O)CC[C@@H]12 | inactive |
| COc1ccc(OC)c(CC(C)N)c1 (stereo not given) | inactive |
| C[N+]1(CCC(C(N)=O)(c2ccccc2)c2ccccc2)CCCCC1 | inactive |
| O=C(CCCCl)c1ccc(F)cc1 | inactive |
| ClCc1cccc(Cl)c1 | inactive |
| Sc1ccccc1Cl | inactive |
| CCO[C@H]1O[C@@H]2OC3(C)CC[C@H]4[C@H](C)CC[C@@H]([C@H]1C)[C@@]24OO3 | inactive |
| COP(=S)(OC)Oc1ccc(S(N)(=O)=O)cc1 | inactive |
| CC[C@H]1C[C@H]2[C@@H]3CCC4=CC(=O)CC[C@@H]4[C@H]3CC[C@]2(C)[C@H]1O | inactive |
| CC(C)(C)OC(=O)c1ncn2c1[C@@H]1CCCN1C(=O)c1c(Br)cccc1-2 | inactive |
| Oc1c(Br)cc(Br)cc1Br | inactive |
| O=C(CBr)Nc1ccc(Cl)cc1C(=O)c1ccccc1F | inactive |
| NCc1cccnc1 | inactive |
| CCN(CC)C(C)C(=O)c1ccccc1 (stereo not given) | inactive |
